Assay results as given in the supplement of paper PMC6555819.

Assays:
Test in all cases: PBM binding z-score (relative to random genomic background probes); higher = stronger binding; sequences stand for … in GC…GCGATTGACAGCGTAGAATGAAGG
[1] = test system: PPARg:RXRa DBDmut IVT, anti-RXR (DBD mutation: RXRa K156A/R161A, NR concentration 270 nM, RXRa partner concentration 90 nM)
How it was run: (§1)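 For binding z-scores, the reference was random background probes on custom Agilent 4×180K protein-binding microarrays. These arrays were incubated 1 h with ligand-free nuclear receptor dimers in PBS pH 7.4, 2% milk, 0.02% Triton X-100, 1 mM DTT, 0.2 mg/mL BSA and 0.4 mg/ml salmon testes DNA. Fluorescence was scanned after antibody detection of each partner (one per run) and regression-normalized.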

[2] = test system: PPARg:RXRa IVT, anti-PPARg (NR concentration 270 nM, RXRa partner concentration 90 nM)
How it was run: as §1

[3] = test system: PPARg DBDmut:RXRa IVT, anti-PPARg (DBD mutation: PPARg1 K132A/R137A, NR concentration 270 nM, RXRa partner concentration 90 nM)
How it was run: as §1

[4] = test system: PPARg DBDmut IVT, anti-PPARg (DBD mutation: PPARg1 K132A/R137A, NR concentration 270 nM)
How it was run: as §1

[5] = test system: PPARg homodimer (NR concentration 180 nM)
How it was run: as §1

[6] = test system: PXR:RXRa (NR concentration 270 nM, RXRa partner concentration 90 nM)
How it was run: as §1

[7] = test system: PXR homodimer (NR concentration 270 nM)
How it was run: as §1

[8] = test system: RARa:RXR (NR concentration 270 nM, RXRa partner concentration 90 nM)
How it was run: as §1

[9] = test system: RARa homodimer (NR concentration 270 nM)
How it was run: as §1

[10] = test system: RARb:RXRa (NR concentration 270 nM, RXRa partner concentration 90 nM)
How it was run: as §1

[11] = test system: RARb homodimer (NR concentration 270 nM)
How it was run: as §1

[12] = test system: RARg:RXRa (NR concentration 270 nM, RXRa partner concentration 90 nM)
How it was run: as §1

[13] = test system: RARg homodimer (NR concentration 270 nM)
How it was run: as §1

[14] = test system: RXRa DBDmut IVT, anti-RXR (DBD mutation: RXRa K156A/R161A, NR concentration 90 nM)
How it was run: as §1

[15] = test system: RXRa homodimer (NR concentration 180 nM)
How it was run: as §1

[16] = test system: THRa:RXRa (NR concentration 90 nM, RXRa partner concentration 90 nM)
How it was run: as §1

[17] = test system: THRa homodimer (NR concentration 90 nM)
How it was run: as §1

[18] = test system: VDR homodimer (NR concentration 270 nM)
How it was run: as §1

Sequence	PBM binding z-score [1]	PBM binding z-score [2]	PBM binding z-score [3]	PBM binding z-score [4]	PBM binding z-score [5]	PBM binding z-score [6]	PBM binding z-score [7]	PBM binding z-score [8]	PBM binding z-score [9]	PBM binding z-score [10]	PBM binding z-score [11]	PBM binding z-score [12]	PBM binding z-score [13]	PBM binding z-score [14]	PBM binding z-score [15]	PBM binding z-score [16]	PBM binding z-score [17]	PBM binding z-score [18]
CAAACTAGGACAAAGGTCAAAGTCGAGCCAACCA	6.48	7.54	2.91	1.8	4.89	5.62	2.1	6.43	3.25	4.8	4.67	6.7	5.88	2.3	7.22	4.13	1.18	2.51
CGTCAAAGTTCAAGGTGACGTAACAGAAAGCAGC	0.983	2.9	0.379	0.562	2.88	4.44	2.3	3.88	1.52	5.21	4.19	5.57	6.39	4.67	4.63	3.25	1.36	3.17
GCTTGTAGATCCAGGTTAAGAAAGACTAAGCTAA	1.08	0.859	0.236	-0.304	0.202	-0.27	-0.237	0.118	0.241	0.0746	-0.153	-0.172	-0.0642	-0.00816	-0.0609	0.485	-0.162	-0.0555
CAATCTAGGTCACCGGAAGGTCAAAGTCCGCATG	8.34	8.62	2.22	1.39	7.89	5.96	2.44	7.4	3.19	5.41	5.77	8.45	7.81	1.98	7.46	4.59	3.62	4.12
ATCGATAGGTCGTGAGGTGAGTATACAGAAAGGC	-0.14	1.35	1	0.371	0.792	1	0.158	1.94	0.167	1.97	1.39	2.16	1.84	0.0211	2.15	2.47	1.33	0.361
CCTACTGAGCCATTCAGAGGTCATTGATCATATG	0.787	1.12	0.0537	0.233	3.19	4.96	3.63	4.44	1.71	2.87	4.08	3.93	2.95	1.66	4.41	3.21	1.58	3.71
CCTTATGGGTCACTCCAGGTTATAGCATCGGAGT	5.51	5.56	1.27	1.01	1.61	4.22	0.18	2.9	0.657	3.35	2.87	3.68	3.9	0.586	3.31	4.85	0.288	0.918
CAAACTAGTTCAAAGGTCAAAGTCGAGCCAACCA	3.06	5.87	1.03	1.34	6.05	6.85	3.08	8.58	3.93	5.27	4.9	7.49	6.13	3.58	9.59	4.16	1.06	3.89
TAGCCGAGGTCATGCGGGCCAGTATAGTGTCGGC	1.88	4.29	1.82	0.598	2.81	5.79	2.14	6.18	0.453	5.17	4.39	6.21	5.83	3.81	6.86	4.36	2.99	4.62
TCATATAGGAAAATGCTAGGTGAAAGTCCGATCT	2.71	0.68	0.369	0.466	0.42	0.59	0.397	0.636	1.22	0.176	0.42	0.204	0.133	1.41	0.778	0.612	0.548	0.37
CCGACTGGGGCATTAGGTTACCATAAGCCAGCCC	4.18	4.74	1.31	-0.339	0.243	-0.496	-0.542	0.173	-0.742	0.848	0.851	0.715	0.58	-0.386	0.21	0.535	0.0828	-0.601
TCTATTAGTTGAAGGGAAACCGACGAGTCCGTTT	2.49	-0.0119	0.417	1.24	1.32	0.508	0.678	0.362	1.42	0.377	-0.0745	-0.0691	-0.0615	1.6	0.396	-0.149	0.214	1.19
ACAGACAAGTGAGTGAAGGTAACTCAGCTGGACG	-0.268	-0.138	0.174	0.39	-0.0501	-0.521	-0.267	-0.183	-0.707	-0.0703	-0.464	-0.0696	0.0663	-0.283	-0.0064	-0.0405	-0.435	-0.445
AGAACGAGGGCAATGAGTTGAGAGCACGGGTGGC	2.9	2.73	0.608	-0.139	0.0206	1.04	1.92	0.292	-0.276	2.05	1.1	0.994	1.58	1.93	0.838	1.1	-0.211	2.08
